VP16 counter – counter-screen for ROR gamma inhibitors: Gal4-VP16 reporter | Drosophila S2 Gal4-VP16 UAS-luciferase, luminescence, 20 h | 310,000 compounds, 3.5% hits | Potency, µM (top dose mostly 53.6 µM), actives largely listed as inhibitors;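 note: Gal4-VP16 expression switched on by copper sulfate through the metallothionein promoter; nearly all actives have a fitted effect of over 50% in size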
MCF10A rerep – induces DNA re-replication in MCF 10a normal breast cells. MCF 10A DNA re-replication, Hoechst nuclear intensity, 48 h. Potency, µM (titrated, usually from 46.1 µM), actives largely listed as activators. 350,000 compounds, 2.9% hits; note: nearly all actives have a fitted effect of over 50% in size
SW480 rerep – DNA re-replication induction in SW480 cells. SW480 DNA re-replication, Hoechst DNA content imaging, 48 h. Potency, µM (series often up to 46.1 µM), hits mostly activators. AID 624297. 340,000 compounds, 1.8% hits; note: nearly all actives have a fitted effect of over 55% in size
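DNA re-replication was detected as more nuclei of elevated Hoechst intensity after 48 hr exposure to compound (23 nL pinned per well of 250 cells).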
RORg inh – inhibitors of mouse ROR gamma transcriptional activity; P51450; Drosophila S2 Gal4-RORgamma UAS-luciferase reporter, 20 h; Potency, µM (doses to about 53.6 µM), usual class: inhibitors; 310,000 compounds, 5.4% hits; AID 2551; note: nearly all actives have a fitted effect of over 60% in size
Target sequence (P51450 whole entry, looked up, the tested form may be a part): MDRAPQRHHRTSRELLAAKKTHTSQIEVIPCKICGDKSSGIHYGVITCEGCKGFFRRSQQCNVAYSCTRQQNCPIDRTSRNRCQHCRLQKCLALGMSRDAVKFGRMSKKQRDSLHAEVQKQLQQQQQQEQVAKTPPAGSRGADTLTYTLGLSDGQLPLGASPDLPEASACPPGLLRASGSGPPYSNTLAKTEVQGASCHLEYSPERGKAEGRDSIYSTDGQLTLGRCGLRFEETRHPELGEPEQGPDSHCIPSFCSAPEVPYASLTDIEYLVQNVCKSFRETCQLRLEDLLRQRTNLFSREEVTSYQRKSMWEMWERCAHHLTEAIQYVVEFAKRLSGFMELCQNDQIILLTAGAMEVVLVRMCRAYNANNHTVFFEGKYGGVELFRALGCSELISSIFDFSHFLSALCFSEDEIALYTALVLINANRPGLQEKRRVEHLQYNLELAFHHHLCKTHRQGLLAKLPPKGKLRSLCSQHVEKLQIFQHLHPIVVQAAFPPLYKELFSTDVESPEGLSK
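Drosophila Schneider cells stably carrying a metallothionein-driven Gal4 DBD–ROR gamma fusion and a UAS-Photinus luciferase reporter were exposed to compound for 1 hr, then induced with copper sulfate (700 uM final) for 20 hr at ambient temperature before luminescence reading.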
Chronic BCR inh – inhibitors of chronic active B-cell receptor signaling. AID 493014. Potency, µM (titrated, usually from 46.1 µM), usual class: inhibitors. 340,000 compounds, 0.05% hits. ABC-DLBCL IkBa-CBG/CBR reporter, luminescence ratio, 4 h; active = well fitted inhibition curve with a large enough effect in the signal ratio, with a control signal flat, not every such curve was filed as active; inconclusive = small, poorly fitted or top-dose-only effect, or effect the other way, or a change in a side signal; the % refers to the signal ratio
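Concentration-response series (up to 46 uM) were applied to TMD8 dual-reporter cells for 4 h at 37C with doxycycline. Green/red ratio, after filter-overlap correction, defined %Activity; red signal alone was normalised to basal cells and zero luminescence.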
Giardia kill – Giardia lamblia killing. Giardia lamblia trophozoite viability. activity change, % at 7.66 µM, hits read low. 340,000 compounds, 0.15% hits. AID 540267; in the data active = activity change below about -80%; inconclusive = between about -30% and that limit;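 note: parasites exposed to compound for two days anaerobically before the ATP read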
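Killing of trophozoites was scored by loss of ATP luminescence after a 48 hrs anaerobic exposure to compounds at 37 deg C, using 100 cells per well.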
A number is an active result; – = inactive; ? = inconclusive; · = not tested or not shown; ! = not active in a repeat; [ ] = remark or other dose. Only some compounds are listed: those with a hit (about 8.3% of all), similar ones and a draw of the others. Unless noted, calls come from the whole dose curve; as a rule, active = well fitted curve in the direction sought with a large enough effect; inconclusive = small, poorly fitted or top-dose-only effect, or another doubt; inactive = no such curve, though single readings can be large; an effect the other way counts as inactive or inconclusive.

SMILES	VP16 counter	MCF10A rerep	SW480 rerep	RORg inh	Chronic BCR inh	Giardia kill
Cc1[nH]c(=O)[nH]c(=O)c1S(=O)(=O)Nc1ccc(F)cc1F	–	–	–	–	–	–
CCCCCOc1ccc(Br)cc1/C(C)=N/NC1=NCCN1	?	3.26µM	3.26µM	2.51µM	?	–
Oc1ccc(-c2n[nH]c(=S)n2-c2ccc3c(c2)OCCO3)c(O)c1	–	?	–	?	?	–
CC(=O)c1c(N2CCOCC2)[nH]c(-c2ccccc2)nc1=S	5µM	–	–	1.1µM	?	–
COc1ccc(CNC(=O)Cn2cnc3c(OCc4ccccc4)ncnc32)cc1	·	–	–	·	–	–
Cc1cccc2c(C(=O)N3CCN(C(=O)c4ccco4)CC3)cc(-c3cccc(Br)c3)nc12	?	18µM	?	?	?	–
Cc1ccc(Cl)c(OCC(=O)Nc2ccccc2N2CCCCC2)c1	·	?	3.7µM	·	–	–
Oc1ccc(Cl)cc1CNc1ccc(Br)cn1	?	?	?	?	?	–
COc1ccc(-c2oc3cccnc3c2C#CC2(O)CCCCC2)cc1	?	18µM	–	7.1µM	–	–
CCOc1cc(/C=C2\SC(=Nc3ccc(CC)cc3)NC2=O)ccc1OCC(=O)O	–	18µM	?	–	–	–
Cc1ccc(/C=N\NC(=O)c2cc([N+](=O)[O-])cc([N+](=O)[O-])c2)o1	?	–	–	2.5µM	–	–
CCOCCn1c(=NC(=O)CSCC(=O)Nc2cc(C)on2)sc2cc(OC)ccc21	–	–	–	–	–	–
COc1ccc(C2CC(=O)c3cnc(N)nc3C2)c(OC)c1 (stereo not drawn)	–	–	–	–	–	–
NNC(=S)NCc1ccco1	?	–	–	7.1µM	?	–
CCN(CC(=O)Nc1cc(S(=O)(=O)N2CCCCC2)ccc1C)Cc1ccccc1	·	20.6µM	–	·	?	–
Cc1[nH]n(-c2ccccc2)c(=O)c1N=Nc1ccccc1O	4.5µM	–	?	2µM	?	–
COc1ccc(CCNC(=O)CCc2cc(OC)c(OC)c(OC)c2)cc1	–	–	–	–	–	–
CCCOC(=O)c1ccc(Oc2cn[nH]c2-c2ccc(OC)cc2O)cc1	22µM	?	?	10µM	–	–
O=C(CCN1CCN(C(c2ccccc2)c2ccccc2)CC1)N/N=C/c1ccc(O)cc1	–	–	–	–	–	–
O=C1c2ccccc2C(=O)c2c1cccc2N1CCCC1	?	–	–	11µM	–	–
O=C(COc1ccc(C(=O)c2ccccc2)cc1)NCc1ccc(F)cc1	–	4.1µM	7.3µM	–	?	–
O=C(Nc1ccc(Cl)cc1)Nc1nnc(-c2ccncc2)s1	–	?	–	–[10 µM]	–	–
O=[N+]([O-])c1cc(F)c2cccnc2c1O	3.2µM	?	?	1.3µM	16µM	–
FC(F)Sc1nc2ccccc2[nH]1	?	–	–	12.6µM	–	–
O=c1c2ccccc2cnn1-c1nc2ccccc2[nH]1	1.1µM	–	–	0.45µM	?	-91
SMILES	VP16 counter	MCF10A rerep	SW480 rerep	RORg inh	Chronic BCR inh	Giardia kill
O=C(NNC(=O)c1cc(-c2ccc(Cl)c(Cl)c2)nc2ccccc12)Nc1ccccc1	?	20.6µM	?	–	–	–
CC1(C)Cc2nc3sc4c(SCC(=O)O)ncnc4c3cc2CO1	14µM	–	–	8.9µM	–	?
COc1ccc(N2CCN(C(=S)Nc3cccc(C)c3)CC2)cc1	–	–	–	?	–	–
COc1ccc(NC(=O)CNS(=O)(=O)c2ccc(Cl)cc2)cc1OC	?	–	18µM	–	–	–
Cn1nnnc1N=N/C(=N/Nc1ccccc1)c1ccccc1	2.2µM	?	?	0.35µM	?	?
COc1ccc(CN2C(=O)c3cccc4cccc(c34)C2=O)cc1	–	–	18µM	–	–	–
CCOC(=O)CN1C(=O)SC(Nc2ccc(C)cc2)C1=O (stereo not drawn)	–	–	–	–	–	–
Cc1cccn2c(=O)c3cc(C(=O)NCc4ccco4)c(=N)n(C(C)C)c3nc12	–	–	?	–	–	–
COc1ccc(NS(=O)(=O)c2cc(NC(=O)c3ccc(=O)[nH]n3)ccc2C)cc1	·	?	18µM	·	–	–
COc1ccc(-c2oc3cc(O)c(OC)c(O)c3c(=O)c2OC)cc1O	·	?	?	·	·	–
COc1cc(/C=C/C(C)=O)cc(OC)c1OC	–	?	–	–	?	–
CSCC[C@H](NC(=O)C1CCN(C(=O)[C@@H](N)Cc2ccccc2)CC1)C(=O)O	–	–	–	–	–	–
COc1ccccc1N=C1SC(C(=O)Nc2cccc(Cl)c2Cl)C(N)=C1C(N)=O (stereo not drawn)	–	12µM	23µM	–	?	–
COc1ccc(CCNC(=S)NCCc2c[nH]c3ccccc23)cc1	?	–	–	13µM	?	–
O=C1N/C(=C/c2cccn2-c2ccccc2)C(=O)N1Cc1ccc(F)cc1	10µM	–	–	–	–	–
O=C(CCCCCn1c(=S)[nH]c2cc3c(cc2c1=O)OCO3)N1CCN(C(=O)c2ccco2)CC1	–	–[0.0737 µM]	–	–	–	–
COc1ccc(-c2nc(C3CCCCC3)c3cc(OC)ccc3n2)cc1	·	–	–	·	–	–
CCOC(=O)c1c(NC(=O)/C=C/c2ccc3c(c2)OCO3)sc(C)c1CC	–	8.2µM	–	–	–	–
COc1cc(NC(=O)/C=C/c2ccccc2)c(C(=O)O)cc1OC	–	–	–	–	?	–
COC(=O)N1C(=O)[C@@](c2ccccc2)(C(C)C)N1C(=O)OC	–	?	?	10µM	?	–
CCOC(=O)C1=C(c2ccccc2)c2ccc(OC)cc2N(S(=O)(=O)C(F)(F)F)C1C(=O)OCC (stereo not drawn)	–	?	–	–	–	–
Cc1ccc(NCc2nc3ccccc3n2C)c(C)c1	10µM	?	–	12.6µM	–	–
CCc1sc(NC(=O)CCC(=O)O)nc1-c1cc2ccccc2oc1=O	–	–	–	–	?	–
CCn1c2ccccc2c2cc(/C=N/O)ccc21	–	–	4.1µM	–	–	–
Cc1cc(NC(=O)COC(=O)c2oc3c(ccc4ccccc43)c2C)no1	11.2µM	?	–	?	?	–
O=C(O)c1ccc(Nc2ccc(Cl)c(Cl)c2)c([N+](=O)[O-])c1	–	–	–	–	–	–
CNC(=O)c1ccsc1NC(=O)c1ccc(S(=O)(=O)N2CCCc3ccccc32)cc1	–	–	–	?	–	–
CNC(=S)N/N=C(\C)c1cccc(C(F)(F)F)c1	3.5µM	–	–	1.1µM	?	–
Cc1cccc(-n2ncc3c(Nc4ccc(Oc5ccc(Cl)cc5)cc4)ncnc32)c1	·	·	·	·	–	·
CCOc1ccc(Cc2nccc3cc(OCC)c(OCC)cc23)cc1OCC	15.8µM!	–	–	–	·	·

From PubChem
